Among the data in PubChem BioAssay (Tox21) are Potency, viability change, negative = cytotoxic and activity change, negative = cytotoxicity values, retold here.

Results filed as inconclusive are left out. Unmarked numbers belong to inactive results. Calls of active or inactive are those of the source. Calls follow the shape of the dose curve; as a rule, active = well fitted cell-killing curve with a large enough effect in the repeat runs; inconclusive = weak or mixed curves, or effect the other way; inactive = flat fitted curve, though single readings scatter.

The nature of assay [1]: cAMP Responsive Elements (CRE) small molecule antagonists, cell-based qHTS assay: qHTS cell viability counter screen (AID 2060913). Also: nearly all actives have a fitted effect of over 40% in size. In outline: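 Viability of NKH477-stimulated (0.25 uM final) CRE-bla HEK293T cells is measured by CellTiter-Glo luminescence following 3 hrs compound exposure at 37 C.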
(In general: In qHTS, concentration-response curves come from the screen itself.)

Assay [2] in a line: cAMP Responsive Elements (CRE) small molecule agonists, cell-based qHTS assay: qHTS cell viability counter screen (AID 2060914). Also: nearly all actives have a fitted effect of over 50% in size. In outline: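 Cells are seeded and incubated 18 h, treated with compounds in DMSO for 3 h, read for the bla reporter, then given CellTiter-Glo; luminescence is measured after 30 min at room temperature.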
% is scaled to controls: 0 for no effect and ±100 for the full control effect.

In the case of `O=S(=O)(O)c1ccccc1O`, the Potency result in assay [1] and in assay [2] was “inactive” in each case.
On to `CC(C(=O)O)c1ccc(-c2ccccc2)c(F)c1` (centres undefined), for which the Potency result in assay [1] and in assay [2] was “inactive” throughout.
Take `OCCCCCCCCCCCCBr`: the Potency result in assay [1] and in assay [2] was “inactive” in each case.
`CC(=O)[C@@]1(O)CC[C@H]2[C@@H]3CCC4=CC(=O)CC[C@]4(C)[C@H]3CC[C@@]21C`: the Potency entry in assay [1] and in assay [2] was “inactive” in each case.
In the case of `CC(=O)c1nccs1`, the Potency entry in assay [1] and in assay [2] was “inactive” throughout.
As for `CC(=O)OCC(=O)[C@@]1(O)CCC2C3CCC4=CC(=O)CC[C@]4(C)C3[C@@H](O)C[C@@]21C` (some centres undefined), the Potency result in assay [1] and in assay [2] was “inactive” in each case.
In the case of `CN1CCCC(CC2c3ccccc3Sc3ccccc32)C1` (centres undefined), the Potency result in assay [1] and in assay [2] was “inactive” in each case.
For `O=CNc1ccccc1`, the Potency entry in assay [1] and in assay [2] was “inactive” each time.
As for `CO[Si](C)(OC)OC`, the Potency entry in assay [1] and in assay [2] was “inactive” each time.
`CC(=O)NCCCS(=O)(=O)O`: the Potency entry in assay [1] and in assay [2] was “inactive” in each case.
In the case of `O=C(OCC1(COC(=O)c2cccnc2)CCCC(COC(=O)c2cccnc2)(COC(=O)c2cccnc2)C1O)c1cccnc1`, the Potency result in assay [1] and in assay [2] was “inactive” throughout.
For the compound `C=CCCCCCCCCC(=O)OCC`, the Potency result in assay [1] and in assay [2] was “inactive” throughout.
For `CCC(C)COC(=O)CC(C)C` (centres undefined), the Potency result in assay [1] and in assay [2] was “inactive” throughout.
Turning to `CC(=O)Nc1cccc(C)c1`, the Potency result in assay [1] and in assay [2] was “inactive” in each case.
On to `CNC(=O)C(c1ccccc1)c1ccccc1`, for which the Potency entry in assay [1] and in assay [2] was “inactive” each time.
Consider `c1ccc2ncccc2c1`, for which the Potency entry in assay [1] and in assay [2] was “inactive” throughout.
In the case of `CCCC(C)=O`, the Potency result in assay [1] and in assay [2] was “inactive” in each case.
Take `O=c1cc(O)c(Cl)c[nH]1`: the Potency result in assay [1] and in assay [2] was “inactive” in each case.
As to `NC(=O)c1ccccc1C(N)=O`, the Potency entry in assay [1] and in assay [2] was “inactive” throughout.
On to `CCCCOc1cc(C(=O)NCCN(CC)CC)c2ccccc2n1`, for which the Potency result in assay [1] and in assay [2] was “inactive” in each case.
On to `NCCCNCCSP(=O)(O)O`, for which the viability change, negative = cytotoxic in assay [1] was -1.42% [at 8.39 µM]. In assay [2], the activity change, negative = cytotoxicity is 3.53% [at 8.39 µM].
As to `NC(CO)C(=O)NNCc1ccc(O)c(O)c1O` (centres undefined), the Potency entry in assay [1] and in assay [2] was “inactive” each time.
`O=CC1CC1`: the Potency result in assay [1] and in assay [2] was “inactive” in each case.
Take `CC(C)CCCCCCCOC(=O)c1ccc(C(=O)OCCCCCCCC(C)C)c(C(=O)OCCCCCCCC(C)C)c1`: the Potency entry in assay [1] and in assay [2] was “inactive” each time.
Consider `CO/N=C(/C(=O)N[C@@H]1C(=O)N2C(C(=O)OCOC(=O)C(C)(C)C)=C(C)CS[C@H]12)c1csc(N)n1`, for which the Potency result in assay [1] and in assay [2] was “inactive” each time.
`COc1cc(NCc2ccc3nc(N)nc(N)c3c2C)cc(OC)c1OC`: the Potency result in assay [1] and in assay [2] was “inactive” each time.
Turning to `CNC(C)=O`, the Potency result in assay [1] and in assay [2] was “inactive” in each case.
Take `CC(C)(C)C(=O)C1C(=O)c2ccccc2C1=O`: the Potency result in assay [1] and in assay [2] was “inactive” throughout.
`CC(C)C(=O)C(C)C`: the Potency result in assay [1] and in assay [2] was “inactive” throughout.
Regarding `CCCCC(CC)COC(=O)/C=C/c1ccc(OC)cc1` (centres undefined), the Potency entry in assay [1] and in assay [2] was “inactive” in each case.
On to `Cc1ccccc1N=O`, for which the Potency entry in assay [1] and in assay [2] was “inactive” in each case.
Regarding `OC(CCN1CCCCC1)(c1ccccc1)c1ccccc1`, the Potency entry in assay [1] and in assay [2] was “inactive” each time.
As for `COC(=O)CC(C)CCC=C(C)C` (centres undefined), the Potency result in assay [1] and in assay [2] was “inactive” in each case.
For `CCCC(=O)C(=O)O`, the Potency result in assay [1] and in assay [2] was “inactive” in each case.
In the case of `CCC(C)(C)C(=O)O[C@H]1C[C@@H](C)C=C2C=C[C@H](C)[C@H](CC[C@@H]3C[C@@H](O)CC(=O)O3)[C@H]21`, the Potency entry in assay [1] and in assay [2] was “inactive” in each case.
For `O=C(CCN1CCC(c2ccccc2)C1)c1ccc2c(c1)OCCO2` (centres undefined), the Potency entry in assay [1] and in assay [2] was “inactive” throughout.
As to `Cc1ccc2c(Br)cc(Br)c(O)c2n1`, the Potency result in assay [1] and in assay [2] was “inactive” in each case.
As to `COCc1c(C(C)C)nc(C(C)C)c(/C=C/[C@@H](O)C[C@@H](O)CC(=O)O)c1-c1ccc(F)cc1`, the Potency entry in assay [1] and in assay [2] was “inactive” each time.
As for `Oc1cccc2cc3cccc(O)c3c(O)c12`, the Potency entry in assay [1] and in assay [2] was “inactive” in each case.
For `CC(=O)OC(C)OC(=O)C(C)c1ccc(-c2ccccc2)c(F)c1` (centres undefined), the Potency entry in assay [1] and in assay [2] was “inactive” each time.
For `O=C1OC(=O)C2CC=CCC12` (centres undefined), the Potency result in assay [1] and in assay [2] was “inactive” each time.
Turning to `CC(=O)OC/C=C(\C)CC/C=C(\C)CCC=C(C)C`, the Potency entry in assay [1] and in assay [2] was “inactive” in each case.
As for `CCC(CC)CO`, the Potency result in assay [1] and in assay [2] was “inactive” throughout.
For the compound `CC(C)O`, the Potency result in assay [1] and in assay [2] was “inactive” each time.
As for `c1ccc2cc3ccccc3cc2c1`, the Potency entry in assay [1] and in assay [2] was “inactive” throughout.
On to `CC1(C)COCN1`, for which the Potency result in assay [1] and in assay [2] was “inactive” in each case.
For the compound `Oc1ccccc1C=NCc1ccccc1`, the Potency entry in assay [1] and in assay [2] was “inactive” each time.
As for `O=C1CCCC(=O)C1`, the Potency result in assay [1] and in assay [2] was “inactive” throughout.
Take `CCCCN(CCCC)CC(O)c1cc(Cl)cc2c1-c1ccc(Cl)cc1/C2=C/c1ccc(Cl)cc1` (centres undefined): the Potency result in assay [1] and in assay [2] was “inactive” each time.
Turning to `CCOC(=O)c1cnc2c(cnn2CC)c1NN=C(C)C`, the Potency result in assay [1] and in assay [2] was “inactive” each time.
`C[C@]12C[C@H](O)[C@H]3[C@@H](CCC4=CC(=O)CC[C@@]43C)[C@@H]1CC[C@@H]2C(=O)CO`: the Potency result in assay [1] and in assay [2] was “inactive” in each case.
On to `CC(C)(C)S`, for which the Potency entry in assay [1] and in assay [2] was “inactive” each time.
Regarding `O=c1n(CC2CO2)c(=O)n(CC2CO2)c(=O)n1CC1CO1` (centres undefined), the Potency entry in assay [1] and in assay [2] was “inactive” each time.
Regarding `CC(COc1ccccc1)NN` (centres undefined), the Potency result in assay [1] and in assay [2] was “inactive” each time.
On to `Cc1ccc2c(Cl)cc(Cl)c(O)c2n1`, for which the Potency result in assay [1] and in assay [2] was “inactive” throughout.
With `O=C1CCC/C=C\CCCCCCCCCC1`, the Potency entry in assay [1] and in assay [2] was “inactive” throughout.
Take `Cc1ccccc1CCO`: the Potency entry in assay [1] and in assay [2] was “inactive” in each case.
